# Source: PubChem
# NRP1-CendR mod: modulators of CendR peptide binding to NRP-1, primary screen, biochemical, fluorescence polarization, uHTS; AID 602438, 2012; Neuropilin-1 (Homo sapiens), O14786; FAM-RPARPAR peptide binding to NRP-1; inhibition, % at 25 µM; 360,000 tested, 0.85% active;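 active = inhibition or corrected inhibition above about 18%, plus a signal ratio from 0.5 to 1.5, limit read from the data, passing the limit was not always enough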
# Yeast superoxide: reduction of superoxide in aged yeast, primary screen, HTS; superoxide response (% of plate mean), % at 10 µM; AID 2690, 2010; S. cerevisiae aged cells, superoxide DHE fluorescence; stronger effect = lower value; 330,000 tested, 0.18% active;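 active = superoxide response under a set limit, about three screen SD below normal, cut at about 65% in these data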;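 note: yeast aged for seven days with compound at 30 °C before DHE staining; 100% = average MFI of all compound-treated wells on the plate with controls excluded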
# PfM18AAP inh: PfM18AAP inhibitors, malaria aminopeptidase, primary screen, biochemical, QFRET, recombinant enzyme | M18 aspartyl aminopeptidase (Plasmodium falciparum 3D7) | H-Glu-NHMec fluorogenic cleavage | inhibition, % at 7.35 µM | 290,000 tested, 1.2% active | AID 1822, 2009;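 active = inhibition above the campaign mean inhibition over all tested compounds plus 3 SD, cut at about 28% in these data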;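 note: 0% = plate median of test compound wells and 100% = 2 mM ZnCl2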
# A3G deaminase: APOBEC3G DNA deaminase inhibitors, primary screen, biochemical, fluorescence, single-stranded DNA substrate, uHTS; DNA dC->dU-editing enzyme APOBEC-3G (Homo sapiens), Q9HC16; inhibition, % at 20 µM; recombinant A3G, ssDNA deamination FAM/TAMRA fluorescence; 330,000 tested, 0.28% active;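 active = inhibition of at least 40% at 20 µM, with no more than 30% in the related APOBEC3A deaminase screen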;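 note: plate controls were DMSO wells with A3G for no effect and wells lacking A3G enzyme for full effect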
# ALR inh: inhibitors of human ALR sulfhydryl oxidase, primary screen, biochemical, H2O2 detection, HRP-luminol luminescence, single point; FAD-linked sulfhydryl oxidase ALR (Homo sapiens), P55789; purified ALR, DTT oxidation; inhibition, % (concentration not given with the values); 290,000 tested, 3.8% active; AID 485317, 2010;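 active = mean replicate inhibition above about 79%, with every replicate also reaching it, limit read from the data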
# Target sequence (P55789 whole entry, looked up): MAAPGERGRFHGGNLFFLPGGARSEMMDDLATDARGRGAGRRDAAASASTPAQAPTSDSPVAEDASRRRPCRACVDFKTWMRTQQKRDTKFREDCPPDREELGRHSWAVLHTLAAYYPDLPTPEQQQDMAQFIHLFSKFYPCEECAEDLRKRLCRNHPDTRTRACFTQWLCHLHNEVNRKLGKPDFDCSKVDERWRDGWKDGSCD
# APOBEC3A inh: APOBEC3A ssDNA deaminase inhibitors, primary screen, selectivity assay for APOBEC3G inhibitor project, biochemical, FAM/TAMRA oligo cleavage fluorescence | DNA dC->dU-editing enzyme APOBEC-3A (Homo sapiens), P31941 | recombinant A3A, FAM/TAMRA ssDNA deamination fluorescence | inhibition, % at 20 µM | 330,000 tested, 0.41% active | AID 493011, 2011;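 active = at least 40% inhibition at 20 µM here, with at most 30% in a related deaminase screen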;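 note: plate controls were A3A with DMSO for no effect and wells lacking A3A enzyme for full effect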
# Target sequence (P31941 whole entry, looked up): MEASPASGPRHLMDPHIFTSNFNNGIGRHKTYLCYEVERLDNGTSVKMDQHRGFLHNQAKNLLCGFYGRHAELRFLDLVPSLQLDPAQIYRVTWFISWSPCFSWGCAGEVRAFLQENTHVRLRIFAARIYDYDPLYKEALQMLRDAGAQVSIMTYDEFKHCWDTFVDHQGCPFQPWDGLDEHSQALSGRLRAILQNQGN
# The depositor's hits bear a star; u = inconclusive; x = not tested or not shown. Only some compounds are listed: those with a hit (about 5.2% of all), similar ones and a draw of the others.
SMILES,NRP1-CendR mod,Yeast superoxide,PfM18AAP inh,A3G deaminase,ALR inh,APOBEC3A inh
COc1ccccc1C(O)(C(=O)NNc1cccc(C)c1)c1ccccc1OC,1,89,-1,-4,95*,-2
O=C1C(=O)c2cccnc2-c2ncccc21,27*,x,x,x,x,x
CCOc1ccccc1C(=O)N[C@H](C(=O)Nc1nc2c(s1)CCCC2)C(C)C,-3,110,4,-2,-8,-4
COC(=O)C1=C2SC(C)C(=O)N2C(N)=C(C#N)C1c1ccc(OC)c(OC)c1 (stereo not given),-2,104,30*,-5,15,-4
Cc1ccc(/C=N/n2cc(-c3ccccc3)[nH]c2=S)s1,4,94,53*,-4,u,-5
COc1ccc(NC(=S)Nc2ncccc2C)c(OC)c1,-4,108,16,4,99*,4
O=C(CN1CCN(c2ccc(F)cc2)CC1)N(C1CCCC1)C1CCS(=O)(=O)C1 (stereo not given),13,91,x,-8,x,-4
Cc1ccccc1CN1C2=NCCN2c2ccccc21,-1,92,-6,-3,99*,5
Oc1cc(Nc2ccccc2)cc2cccnc12,-4,108,x,-9,57,-2
COc1ccc(CCC(C)Nc2cccc(C)c2)cc1 (stereo not given),8,94,8,-3,99*,0
Cc1ccc(-n2[nH]c(=O)c3cccnc32)cc1,5,86,3,-12,97*,-4
Cn1c(/C=N/O)nc2ccccc21,9,101,-1,-7,-1,-3
Cc1ccc(-c2nnn(CC(=O)N(c3cccc(F)c3)C(C(=O)NC(C)(C)C)c3ccco3)n2)o1 (stereo not given),44*,101,-1,-3,-4,-2
COC(=O)c1ccccc1NC(=O)Oc1ccc(C(C)C)cc1,-2,116,0,1,92*,6
O=C(Cc1ccc(Br)cc1)N1CCN(c2ccc(F)cc2)CC1,23*,105,2,-10,x,-3
O=S(=O)(Nc1c(O)ccc2ccccc12)c1cccc2ccccc12,-27,110,x,1,87*,-4
CCNC(=S)NNC(=O)c1ccc(S(=O)(=O)NCc2ccco2)cc1,5,93,x,-8,30,-5
CCN(CC)c1ccc(/C=N/NC(=O)c2ccoc2C)c(O)c1,-6,82,8,-5,72,1
CCOc1ccccc1N(C(=O)Cn1nnnc1-c1ccc(C)o1)C(CC)C(=O)NC(C)(C)C (stereo not given),-3,109,-3,-4,4,-1
COc1ccc(/C=C2\SC(=Nc3ccccc3)NC2=O)cc1,x,107,-4,-2,-3,-1
O=c1[nH]c2c(s1)C(c1ccc(O)cc1)C1C3CCC(C3)C1S2 (stereo not given),-16,87,2,-3,53,0
O=S(=O)(c1ccc(Cl)cc1)c1cc(O)ccc1O,4,113,-4,3,99*,6
CC(C)(C)C(=O)c1sc(Nc2ccccc2)nc1N,-6,127,-7,-4,97*,-1
O=C(O)/C=C\C(=O)Nc1ccccc1N1CCN(c2ccccc2)CC1,15,102,-7,-7,98*,-3
COc1ccc(NC(=O)CNS(=O)(=O)c2ccc(Cl)cc2)cc1,-11,104,-3,2,-13,0
CC(CCc1ccccc1)NC(=O)c1ccc(NC(=O)c2ccc(Cl)cc2Cl)cc1 (stereo not given),8,91,-5,0,-2,1
Cc1c(Br)c([N+](=O)[O-])nn1CC(=O)Nc1ccc(CC#N)cc1,x,138,2,-11,x,2
O=C(N/N=C/C(Cl)=C\c1ccccc1)c1cccs1,-4,104,-8,-1,-2,2
CCN(CC)Cc1c(C(=O)N/N=C/c2ccncc2)nnn1-c1nonc1N,-8,99,-2,0,-5,-1
